Measured values: PubChem BioAssay (NCATS)
Results filed as inconclusive are left out. The source made the active and inactive calls. Calls come from the whole dose curve; as a rule, active = well fitted curve in the direction sought with a large enough effect; inconclusive = small, poorly fitted or top-dose-only effect, or another doubt; inactive = no such curve, though single readings can be large; an effect the other way counts as inactive or inconclusive. Where a SMILES comes first, the peptide text is derived from it.

Experiments:
[1] = biological target: Calcium and integrin-binding protein 1 (Homo sapiens) (UniProt Q99828); assay: Primary qHTS for Identification of Calcium Integrin Binding Protein 1 (CIB1) Competitor (AID 1508620);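 note: GST tagged CIB1 binding a fluorescein labelled alphaIIb integrin peptide tracer; top concentration of the series differs between compounds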
Sequence of Calcium and integrin-binding protein 1 (Homo sapiens) (Q99828 whole entry, looked up): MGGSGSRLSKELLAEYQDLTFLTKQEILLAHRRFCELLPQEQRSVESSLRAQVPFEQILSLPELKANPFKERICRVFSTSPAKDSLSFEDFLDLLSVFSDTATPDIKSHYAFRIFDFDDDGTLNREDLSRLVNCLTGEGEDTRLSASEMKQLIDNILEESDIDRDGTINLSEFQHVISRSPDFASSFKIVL
Summary of the method: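 CIB1-GST (1 uM final) and compound incubated 15 min at room temperature before adding FITC-alphaIIb peptide tracer (100 nM final). Competition for binding read by fluorescence polarization (ex 480, em 540) after another 15 min at room temperature.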

[2] = Primary qHTS for inhibitors of nuclear receptor binding SET domain protein 2 (NSD2) in an isogenic RCH-ACV NSD2 p.E1099K mutant (9B) (AID 1645876); note: nearly all actives have a fitted effect of over 70% in size
[3] = Primary qHTS for inhibitors of nuclear receptor binding SET domain protein 2 (NSD2) in an RCH-ACV wild type WT cells (2C) (AID 1645877); note: nearly all actives have a fitted effect of over 70% in size

Measured: Potency

C[C@H]1CC(=O)C2=C(C1)C(O)C(O)[C@@]1(O)[C@H]2C(=O)c2cccc(O)c2[C@@H]1O (stereo partly drawn)
inactive: all assays above

CC(C)C1NC(=O)C2CCCN2C1=O (stereo not drawn)
inactive: all assays above

CC(C)C[C@H](NC(=O)[C@@H]1O[C@H]1C(=O)O)C(=O)NCCCCN=C(N)N
inactive: all assays above

COc1ccc(/C=C/C(=O)O[C@@H]2[C@@H](O)[C@@H](O)[C@H](O[C@H]3[C@@H]4C=CO[C@@H](O[C@@H]5O[C@H](CO)[C@@H](O)[C@H](O)[C@H]5O)[C@@H]4[C@@]4(CO)O[C@@H]34)O[C@H]2C)cc1
inactive: all assays above

CCC/C=C1\OC(=O)C2=C1CCC(O)C2O (stereo not drawn)
inactive: all assays above

CC1CCC2(C(=O)OC3OC(CO)C(O)C(O)C3O)CCC3(C)C(=CCC4C5(C)CCC(O)C(C)(CO)C5CCC43C)C2C1(C)O (stereo not drawn)
inactive: all assays above

CC1=C2C(=O)C=C(CO[C@@H]3O[C@H](CO)[C@@H](O)[C@H](O)[C@H]3O)[C@@H]2[C@H]2OC(=O)[C@H](C)[C@@H]2[C@@H](O)C1
inactive: all assays above

CC1(O)CC(O)C2C(C(=O)O)=COC(OC3OC(CO)C(O)C(O)C3OC(=O)/C=C/c3ccc(O)cc3)C21 (stereo not drawn)
inactive: all assays above

CCC1=C(C)C(=O)C(C)CC12C(=O)CCC2C(=O)O (stereo not drawn)
inactive: all assays above

CC(=O)C1CCC(=O)N1Cc1ccccc1 (stereo not drawn)
inactive: all assays above

COC(=O)C1=COC(O[C@@H]2O[C@H](CO)[C@@H](O)[C@H](O)[C@H]2O)C2C(C)C(=O)CC12 (stereo partly drawn)
inactive: all assays above

C=CC(C)(O)CC/C=C(\C)C1CC=C(C)C(=O)O1 (stereo not drawn)
inactive: all assays above

CCC(C)/C=C(C)/C=C/C1=CC2=C(Cl)C(=O)C(C)(OC(C)=O)C(=O)C2=CN1C(CCCN=C(N)N)C(=O)O (stereo not drawn)
inactive: all assays above

C/C=C/C1OC2=C(C(=O)OC2(C)O)C(O)C1O (stereo not drawn)
inactive: all assays above

Nc1ccc(-n2nc(C(F)(F)F)cc2C(F)(F)F)cc1
inactive: all assays above

COC(=O)C1=CO[C@@H](O[C@@H]2O[C@H](CO[C@@H]3O[C@H](CO)[C@@H](O)[C@H](O)[C@H]3O)[C@@H](O)[C@H](O)[C@H]2O)[C@@H]2C(CO)=CC[C@H]12
inactive: all assays above

O=C(O)CCc1c(C(=O)O)[nH]c2cc(Cl)cc(Cl)c12
inactive: all assays above

C=C[C@@]1(C)CCC2=C([C@H]1OC(C)=O)[C@H](OC(C)=O)CC1[C@](C)(C(=O)OC)CC[C@H](OC(C)=O)[C@]21C (stereo partly drawn)
inactive: all assays above

O=C(O)C(Cc1ccccc1)NC(=O)C1CCCN1 (stereo not drawn) (H-Pro-Phe-OH; configuration not given here)
inactive: all assays above

C[C@H]1CC[C@@]2(OC1)O[C@H]1CC3C4CC[C@H]5C[C@@H](O)CC[C@]5(C)C4CC(=O)[C@]3(C)[C@H]1[C@@H]2C (stereo partly drawn)
inactive: all assays above

CC(C)C1CCC(C(=O)N[C@@H](Cc2ccccc2)C(=O)O)CC1 (stereo partly drawn)
inactive: all assays above

C[C@@]1(O)[C@H](O)[C@@H](CO)O[C@H]1n1cnc2c(=O)[nH]c(N)nc21
inactive: all assays above

C[C@H]1CCN2C[C@]34C[C@@]5(C(=O)Nc6c5ccc5c6OC=CC(C)(C)O5)C(C)(C)C3C[C@]12C(=O)N4C (stereo partly drawn)
inactive: all assays above

C=CCC1=C[C@]2(OC)[C@H](C)[C@@H](c3ccc(OC)c(OC)c3)O[C@]2(OC)CC1=O
inactive: all assays above

COC(=O)C[C@H]1C(C)(C)[C@H](OC(=O)C(C)C)C2CC3=C4CC(=O)O[C@@H](c5ccoc5)[C@]4(C)CCC3[C@@]1(C)C2=O (stereo partly drawn)
inactive: all assays above

C[C@@H]1O[C@@H](O[C@H]2[C@H](O[C@H]3[C@H](O[C@H]4CC[C@@]5(C)C(CC[C@]6(C)C5CC=C5[C@@H]7CC(C)(C)C[C@@H](O)[C@]7(C)CC[C@]56C)[C@@]4(C)CO)O[C@H](C(=O)O)[C@@H](O)[C@@H]3O)O[C@H](CO)[C@H](O)[C@@H]2O)[C@H](O)[C@H](O)[C@H]1O (stereo partly drawn)
inactive: [1] | [2] inactive [at 9.23 µM] | [3] inactive [at 9.23 µM]
